Source: ChEMBL document CHEMBL2218924, “A broad activity screen in support of a chemogenomic map for kinase signalling research and drug discovery” (Biochem J, 2013)

The compounds below were run against Ribosomal protein S6 kinase alpha-6 (Homo sapiens) (UniProt Q9UK32). Conditions: at 1 µM.
Sequence of Ribosomal protein S6 kinase alpha-6 (Homo sapiens) (Q9UK32 whole entry): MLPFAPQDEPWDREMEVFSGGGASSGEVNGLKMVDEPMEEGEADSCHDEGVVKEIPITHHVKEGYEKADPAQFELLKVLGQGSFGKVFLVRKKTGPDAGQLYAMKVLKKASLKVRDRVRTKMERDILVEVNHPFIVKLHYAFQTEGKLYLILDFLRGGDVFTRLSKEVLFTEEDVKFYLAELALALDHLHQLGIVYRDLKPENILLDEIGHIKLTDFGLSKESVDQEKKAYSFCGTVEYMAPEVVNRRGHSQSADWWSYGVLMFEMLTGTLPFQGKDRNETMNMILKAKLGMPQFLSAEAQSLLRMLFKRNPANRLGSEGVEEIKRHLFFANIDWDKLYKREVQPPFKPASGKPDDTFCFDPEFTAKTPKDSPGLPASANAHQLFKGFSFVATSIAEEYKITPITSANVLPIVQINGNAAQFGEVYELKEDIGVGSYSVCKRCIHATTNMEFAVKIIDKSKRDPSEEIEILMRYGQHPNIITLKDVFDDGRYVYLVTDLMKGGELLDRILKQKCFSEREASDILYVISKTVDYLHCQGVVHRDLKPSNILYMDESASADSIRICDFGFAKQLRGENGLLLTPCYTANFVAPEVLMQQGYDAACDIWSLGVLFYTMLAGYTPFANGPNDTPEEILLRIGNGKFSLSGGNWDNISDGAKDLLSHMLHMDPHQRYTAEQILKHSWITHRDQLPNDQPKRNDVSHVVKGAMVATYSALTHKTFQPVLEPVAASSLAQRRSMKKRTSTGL

Compound	residual activity [%]
CCOC(=O)c1c(C)[nH]c(/C=C2\C(=O)Nc3ccccc32)c1C	88
NC(=O)c1ccc(-c2nc(-c3ccc4c(c3)OCCO4)c(-c3ccccn3)[nH]2)cc1	90
O=C1Nc2ccccc2/C1=C\c1c(Cl)[nH]c2ccccc12	51
O=C(NC(NC(=S)Nc1ccc(F)c([N+](=O)[O-])c1)C(Cl)(Cl)Cl)C(c1ccccc1)c1ccccc1 (configuration not stated)	80
COc1ccc(-c2cnc3c(-c4ccsc4)cnn3c2)cc1	100
Cn1sc(=O)n(Cc2ccccc2)c1=O	95
COc1cc2ncnc(Nc3cccc(Cl)c3)c2cc1OC	123
CC(C)(C)c1nc2c3ccc(F)cc3c3c(=O)[nH]ccc3c2[nH]1	42
O=C1Cc2c([nH]c3ccc([N+](=O)[O-])cc23)-c2ccccc2N1	64
CCCCc1c(-c2ccc(O)cc2)[nH]c2nccnc12	86
CC(C)[C@H](CO)Nc1nc(Nc2cc(N)cc(Cl)c2)c2ncn(C(C)C)c2n1	18
O=S(=O)(c1cccc2cnccc12)N1CCCNCC1	85
N#C/C(=C1/Nc2ccccc2S1)c1ccnc(NCCc2cccnc2)n1	63
O=C(Nc1nc2ccccc2n1CCN1CCOCC1)c1cccc([N+](=O)[O-])c1	108
N#Cc1c(NC(=O)c2cccc3ccccc23)sc2c1CCCC2	92

What follows are compounds tested against Ribosomal protein S6 kinase alpha-6 (Homo sapiens) (UniProt Q9UK32). Conditions: at 10 µM.

Compound	residual activity [%]
CCOC(=O)c1c(C)[nH]c(/C=C2\C(=O)Nc3ccccc32)c1C	90
Nc1nccc(-c2c(-c3ccc(F)cc3)ncn2C2CCNCC2)n1	70
O=C1Nc2ccccc2/C1=C\c1c(Cl)[nH]c2ccccc12	33
O=C(NC(NC(=S)Nc1ccc(F)c([N+](=O)[O-])c1)C(Cl)(Cl)Cl)C(c1ccccc1)c1ccccc1 (configuration not stated)	94
COc1ccc(-c2cnc3c(-c4ccsc4)cnn3c2)cc1	136
Cn1sc(=O)n(Cc2ccccc2)c1=O	93
Fc1ccc(-c2nc3n(c2-c2ccncc2)CCS3)cc1	92
COc1cc2ncnc(Nc3cccc(Cl)c3)c2cc1OC	64
CC(C)(C)c1nc2c3ccc(F)cc3c3c(=O)[nH]ccc3c2[nH]1	37
O=C1Cc2c([nH]c3ccc([N+](=O)[O-])cc23)-c2ccccc2N1	38
O=C(c1ccccc1)c1ccc(N2CCOCC2)cc1O	130
CCCCc1c(-c2ccc(O)cc2)[nH]c2nccnc12	84
CC(C)[C@H](CO)Nc1nc(Nc2cc(N)cc(Cl)c2)c2ncn(C(C)C)c2n1	6
O=S(=O)(c1cccc2cnccc12)N1CCCNCC1	49
N#C/C(=C1/Nc2ccccc2S1)c1ccnc(NCCc2cccnc2)n1	63
O=C(Nc1nc2ccccc2n1CCN1CCOCC1)c1cccc([N+](=O)[O-])c1	80
N#Cc1c(NC(=O)c2cccc3ccccc23)sc2c1CCCC2	90

The compounds below were run against Mitogen-activated protein kinase 14 (Homo sapiens) (UniProt Q16539). Conditions: at 1 µM.
Sequence of Mitogen-activated protein kinase 14 (Homo sapiens) (Q16539 whole entry): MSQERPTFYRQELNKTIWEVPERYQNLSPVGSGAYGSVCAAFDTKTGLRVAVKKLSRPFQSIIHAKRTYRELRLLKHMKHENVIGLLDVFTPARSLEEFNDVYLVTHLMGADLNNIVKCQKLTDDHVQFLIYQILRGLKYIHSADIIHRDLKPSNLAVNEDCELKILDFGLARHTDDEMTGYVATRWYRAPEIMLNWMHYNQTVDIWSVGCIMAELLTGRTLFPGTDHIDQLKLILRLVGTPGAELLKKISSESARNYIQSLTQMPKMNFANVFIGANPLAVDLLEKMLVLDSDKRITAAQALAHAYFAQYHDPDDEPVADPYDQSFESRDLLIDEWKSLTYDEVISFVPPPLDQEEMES

Compound	residual activity [%]
NC(=O)c1ccc(-c2nc(-c3ccc4c(c3)OCCO4)c(-c3ccccn3)[nH]2)cc1	77
O=c1c(-c2ccc(F)cc2)c(-c2ccncc2)[nH]n1-c1ccc(Cl)cc1	3
O=C(O)/C=C/c1cc(Br)c(Br)c(Br)c1Br	77
COc1ccc(-c2cnc3c(-c4ccsc4)cnn3c2)cc1	81
CC(C)N(CCC(=O)c1ccc2ccccc2c1)Cc1ccccc1	81
Cn1sc(=O)n(Cc2ccccc2)c1=O	87
Fc1ccc(-c2nc3n(c2-c2ccncc2)CCS3)cc1	16
COc1cc2ncnc(Nc3cccc(Cl)c3)c2cc1OC	56
Nc1ncnc2c1cnn2-c1ccccc1	83
CC(C)(C)c1nc2c3ccc(F)cc3c3c(=O)[nH]ccc3c2[nH]1	73
COc1ccc(Cl)cc1NC(=O)Nc1cc(C)nc2ccccc12	82
O=C(c1ccccc1)c1ccc(N2CCOCC2)cc1O	79
CCCCc1c(-c2ccc(O)cc2)[nH]c2nccnc12	100
N#C/C(=C1/Nc2ccccc2S1)c1ccnc(NCCc2cccnc2)n1	76
N#C/C(=C\c1ccc(O)c(O)c1)C(=O)NCc1ccccc1	72

These compounds were tested against Mitogen-activated protein kinase 14 (Homo sapiens) (UniProt Q16539). Conditions: at 10 µM.

Compound	residual activity [%]
NC(=O)c1ccc(-c2nc(-c3ccc4c(c3)OCCO4)c(-c3ccccn3)[nH]2)cc1	37
O=c1c(-c2ccc(F)cc2)c(-c2ccncc2)[nH]n1-c1ccc(Cl)cc1	0
O=C1Nc2ccccc2/C1=C\c1c(Cl)[nH]c2ccccc12	45
O=C(O)/C=C/c1cc(Br)c(Br)c(Br)c1Br	90
CC(C)N(CCC(=O)c1ccc2ccccc2c1)Cc1ccccc1	79
Cn1sc(=O)n(Cc2ccccc2)c1=O	87
Fc1ccc(-c2nc3n(c2-c2ccncc2)CCS3)cc1	3
COc1cc2ncnc(Nc3cccc(Cl)c3)c2cc1OC	25
CC(C)(C)c1nc2c3ccc(F)cc3c3c(=O)[nH]ccc3c2[nH]1	69
COc1ccc(Cl)cc1NC(=O)Nc1cc(C)nc2ccccc12	91
O=C(c1ccccc1)c1ccc(N2CCOCC2)cc1O	83
CCCCc1c(-c2ccc(O)cc2)[nH]c2nccnc12	88
CC(C)[C@H](CO)Nc1nc(Nc2cc(N)cc(Cl)c2)c2ncn(C(C)C)c2n1	95
N#C/C(=C1/Nc2ccccc2S1)c1ccnc(NCCc2cccnc2)n1	41
N#C/C(=C\c1ccc(O)c(O)c1)C(=O)NCc1ccccc1	102
